This is an account of results in ChEMBL document CHEMBL3988442, “University of Dundee, Small-Polar-MMV Screening Library” (2021).

Screen size: about 48,000 compounds; about 13,000 (27%) showed an effect of 50% or more. This is one part of the list.

The subject of this assay is Wolbachia pipientis. As to the kind of experiment: Anti-Wolbachia Cell-Based Screen. It is filed as functional. Set-up: scale not given: in the data most compounds retested in dose-response had high values. Particulars: 5 µM.
For the compound `Cc1cccc(N(CCC(N)=O)C(=O)c2cnccn2)c1`, the “Percent Effect” value was -11.19%. On to `O=C(NCc1ccccn1)NCC(O)c1ccccc1C(F)(F)F` (stereo not drawn), for which the “Percent Effect” value is reported as -3.765%. Under `O=C(CCc1nc2cccnc2[nH]1)Nc1cccnc1` stands 5.191%; under `COc1ccc(-c2cc(N)ccn2)c(OC)c1OC`, -25.01%. With `CSCCCNC(=O)Nc1cccc(-c2nccn2C)c1` the figure was 3.955%. Under `CCOCC(=O)N1CCCn2c(nnc2Cn2cccc2)C1` stands 93.36%; under `CC(C)(C)C(=O)N1CCC2(CNS(=O)(=O)c3cnccc3O2)C1` (stereo not drawn), 153.5%; under `CCn1ncnc1C(C)NC(=O)C1CCN(C2CCCCC2)CC1` (stereo not drawn), -9.983%. For the compound `CN(Cc1ccc(OC(F)F)cc1)C(=O)CS(=O)(=O)c1ccc(Cl)cc1`, the “Percent Effect” value is on record as -2.734%. With `CC(Cn1cccn1)NC(=O)Nc1ccc(F)cc1` (stereo not drawn) the figure was 5.847%; with `Cc1cc(=O)n(CC(=O)NC2CCCCC2)c2ccccc12`, -8.945%. As for `CN(C)C(=O)c1cc(-c2ccncc2)[nH]n1`, the “Percent Effect” value is 116.7%. With `O=C(N[C@]12CC1CN(C(=O)c1ccco1)C2)c1ccco1` (stereo partly drawn) the figure was -8.008%; with `CN1C(=O)CC(C(=O)O)C12CCN(Cc1ccc(Cl)c(F)c1)CC2` (stereo not drawn), -9.63%; with `CC(Cn1cncn1)NCCN1CCc2ccccc2C1` (stereo not drawn), 12.32%. Under `CCC(=O)N1CCCC(C(=O)N2CCN(c3cnn(C)c(=O)c3)CC2)C1` (stereo not drawn) stands 6.032%. Turning to `CC(=O)NCC(=O)N1CCC2(CC1)NC(=O)CC2c1cnn(C)c1` (stereo not drawn), the “Percent Effect” value worked out at 117.4%. As for `CN(Cc1ccccc1)C(=O)CS(=O)(=O)Cc1ccc(Cl)c(Cl)c1`, the “Percent Effect” value is listed as -2.386%. With `CCOCC1c2c(ncn2C)CCN1C(=O)c1cscn1` (stereo not drawn) the figure was 99.42%; with `COc1cc2nc3n(c(=O)c2cc1OC)CCN(C(C)=O)CC3`, -0.7868%.

Regarding `COCCN1CCCC2(CCN(c3ncc(Cl)cc3Cl)C2)C1=O` (stereo not drawn), the “Percent Effect” value was 5.155%.

`COCCOCCC(=O)Nc1c(-c2ccc(F)cc2)ncn1C`: the “Percent Effect” value was -3.986%.

On to `COCCCNC(=O)COc1ccccc1C(F)(F)F`, for which the “Percent Effect” value is reported as 10.69%. With `COc1cccc(SCC(=O)N2CCC(N3CCCC3=O)CC2)c1` the figure was -9.437%; with `CC(C)c1cc2c(O)nc(CSCC(=O)NCc3ccncc3)nc2s1`, 17.11%; with `Cc1nccc(N2CCC(=O)N(CC3CC3)C(C(C)C)C2)n1` (stereo not drawn), -7.894%.

Take `Cc1nc(C)c2c(n1)CCN(Cc1nccn1C)CC2.O=C(O)C(F)(F)F`: the “Percent Effect” value was determined as 102.7%. Under `O=C(c1cc2ccccc2c(=O)[nH]1)N1CCN(CCO)CC1` stands -3.156%; under `CCc1nc(C2CCCN2CC(=O)Nc2cc(C)on2)no1` (stereo not drawn), 106.9%; under `COCCCN(Cc1cnc(C2CCCCC2)nc1)C1CCN(C)CC1`, 105.2%. With `COc1ccc(N(C(=O)c2ccccn2)C(C)C)cc1F` the figure was 1.663%.

In the case of `Cc1ccc(C(=O)N2CCN(C(=O)C(C)n3ccnc3)CC2)cc1F` (stereo not drawn), the “Percent Effect” value is reported as -10.24%. In the case of `CCc1csc(C2CCCN(C(=O)c3ccco3)C2)n1` (stereo not drawn), the “Percent Effect” value is listed as 94.24%. Under `COCCn1/c(=N\C(=O)CN(C)S(C)(=O)=O)sc2cc(Cl)ccc21` stands -11.47%; under `Cc1cccc(-c2noc([C@@H]3C[C@@H](O)CN3C)n2)c1`, -0.5094%; under `c1cc2nccc(CC3CCCN(Cc4ncc[nH]4)CC3)c2cn1` (stereo not drawn), 3.513%.

`CCOCc1ccc(CNC2=NCCCN2)cc1.I`: the “Percent Effect” value turned out to be 0.3337%. On to `CN(C)C(=O)N1CCN(Cc2nnc(C(C)(C)C)o2)CC1`, for which the “Percent Effect” value came out at 5.287%. With `Cn1cc(-c2cc(C(F)(F)F)n(CCCN)n2)cn1` the figure was 106%. Regarding `CCN(C)C[C@@H]1CN(Cc2cccc(O)c2)C[C@@H]1CO`, the “Percent Effect” value turned out to be -2.333%.

Consider `CN1CCCCC(C2CCN(S(=O)(=O)c3cn(C)cn3)CC2)C1=O` (stereo not drawn), for which the “Percent Effect” value is listed as 106.2%. With `CCNC(=O)N[C@H]1C[C@@H](Cc2cc(CN3CCCCC3)on2)C1(C)C` the figure was 1.239%; with `C1CCCN(c2nc(C3CC3)no2)CC1`, 3.376%; with `Cc1ccc(N2CCCN(C(=O)C3CCCO3)CC2)nn1` (stereo not drawn), 135.1%. Consider `FC(F)Oc1ccc(NCc2nc(C3CC3)no2)c(OC(F)F)c1`, for which the “Percent Effect” value is 6.863%. With `CC(=O)N1C[C@@H](c2ccsc2)[C@@H]2CN(Cc3ccccc3C)CC[C@@H]21` the figure was 115.6%. Under `CCc1nnc2n1CCN(C(=O)c1cn(-c3ccccc3)nn1)C2` stands 104.4%; under `CCOC(C)c1nc(CN2CCC(C3OCCO3)CC2)cs1` (stereo not drawn), -5.348%; under `CS(=O)(=O)N1CCc2sc(C(=O)NCc3ccccc3)cc21`, 99.89%. For the compound `Cc1nc2c(c(N[C@H](C(N)=O)C(C)C)n1)Cc1ccccc1OC2`, the “Percent Effect” value stood at 105%. For `N#Cc1cccc(CN2CC3(CCCCN3c3cccnc3)CC2=O)c1.O=C(O)C(F)(F)F` (stereo not drawn), the “Percent Effect” value turned out to be 9.304%. With `CC(C)CCC(=O)N1CCN(C(=O)c2ccc3nccn3c2)CC1` the figure was -6.791%; with `O=C(Cc1cccc(F)c1F)NS(=O)(=O)c1ccc(Cl)cc1F`, 16.65%.

In the case of `CC(=O)N1CCNCC1c1cccc(C(=O)N(C)C)c1` (stereo not drawn), the “Percent Effect” value came out at -10.2%. Under `CSc1nc(N)cc(N2C[C@@H]3CC[C@H](C2)N(Cc2cscn2)C3=O)n1` stands 0.1745%; under `CC(c1cccc(-c2cn(Cc3ccoc3)nn2)c1)N(C)C` (stereo not drawn), -9.392%; under `CN(C)C(=O)c1ccc2c(c1)N(C)C(CC(=O)NCc1ccno1)CO2` (stereo not drawn), -14.39%. With `CCCn1cc(-c2ccnc(NC3CCc4ccccc43)n2)c(C)n1` (stereo not drawn) the figure was -0.7424%; with `O=C(NC1CCCc2nc(N3CCCCC3)ncc21)C1CCCC1` (stereo not drawn), 90.75%. Under `CCCn1[nH]cc/c1=N\C(=O)CN1CCc2cnc(C(C)C)nc2C1` stands 129.2%. As for `CC1CCCN(CCNC(=O)c2ccn(-c3ccccc3)n2)C1` (stereo not drawn), the “Percent Effect” value was -2.104%. On to `CC(C)OC(C)c1nnc(SCC(=O)O)n1-c1ccc(F)cc1F` (stereo not drawn), for which the “Percent Effect” value is 15.24%.

Consider `CCCc1cc(=O)[nH]c2nnc(SCC(=O)NCc3ccc(C)cc3)n12`, for which the “Percent Effect” value was -24%. As to `Cc1ncncc1C(=O)N1CCC(O)(CN(C)Cc2ccc(F)cc2)C1` (stereo not drawn), the “Percent Effect” value was determined as 90.38%. For `CC(=O)NCC(=O)N1Cc2cc(-c3cc[nH]n3)ccc2C1c1cnco1` (stereo not drawn), the “Percent Effect” value is listed as -23.15%. Under `NC(=O)c1cn[nH]c1C1CCCN1C(=O)c1ccccn1` (stereo not drawn) stands 92.76%; under `CSCC(=O)N1C[C@H]2CC[C@@H]1CN(Cc1ccccc1)C2`, -24.58%.

Take `Cc1ccc(C(NC(=O)C2CC2)c2cccc(S(C)(=O)=O)c2)cc1` (stereo not drawn): the “Percent Effect” value was determined as 85.76%. As for `CC(C)(C)OC(=O)NC1CCCN(Cc2cccs2)C1` (stereo not drawn), the “Percent Effect” value is reported as 5.758%.

Regarding `CC(C)c1cc(NC(=O)CN2CCc3ccccc3C2)on1`, the “Percent Effect” value was 0.7279%. Under `CS(=O)(=O)CCC(=O)N1C[C@@H]2CC[C@H](C1)N(Cc1ccccc1)C2=O` stands 8.046%; under `Cn1cccc(NC(=O)COc2ccc(Br)cc2)c1=O`, -13.39%; under `COc1ccc(CCN2CCCC(CN(C)Cc3ccc(C)o3)C2)cc1` (stereo not drawn), -2.586%.

Regarding `CN1CCN(C(=O)[C@@H]2CC[C@@H]3[C@@H](CCN3c3ncccn3)O2)CC1.O=C(O)C(F)(F)F.O=C(O)C(F)(F)F`, the “Percent Effect” value was -4.531%. As for `Cc1ncccc1C(=O)Nc1ccc2ccn(CCN(C)C)c2c1`, the “Percent Effect” value is -6.665%.

For `Cc1nsc(N2CCN(CC(=O)NCc3ccc(F)cc3)CC2)n1`, the “Percent Effect” value is -5.243%. Under `c1ccc(-n2ccc(CN3CCCCC3Cn3cncn3)n2)cc1` (stereo not drawn) stands 140.8%. Turning to `Cc1cnc(CN2CCCC(c3cc(C(N)=O)[nH]n3)C2)o1` (stereo not drawn), the “Percent Effect” value is 1.908%. Under `CS(=O)(=O)N1CCC[C@H]1c1ncnn1-c1ccc2c(c1)OCO2` stands 23.33%; under `CC(C)N1CCc2ncn(C)c2C1C(=O)N1CCOCC1.O=C(O)C(F)(F)F` (stereo not drawn), -11.58%; under `CCN1CC2(CCC1=O)CCN(Cc1nncn1C)CC2`, -22.02%. With `COc1ccccc1CC(C)(C)NC(=O)CN(C)C(C)C` the figure was 3.69%; with `Cn1ccnc1CN1CCC(Cc2ccccn2)CC1`, 101.7%. Under `CC(C)NC(=O)c1ccc2c(c1)C(c1nc[nH]n1)CN2S(C)(=O)=O` (stereo not drawn) stands 2.921%. As to `Cc1ccnc(NCCSc2nccn2C)n1`, the “Percent Effect” value is listed as -1.785%. Turning to `O=C(c1ccnc(N2CCOC(C(F)(F)F)C2)c1)N1CCOCC1` (stereo not drawn), the “Percent Effect” value is recorded as 126.7%. On to `Cc1ccc(CNC(=O)NC(C)CCS(C)(=O)=O)cc1F` (stereo not drawn), for which the “Percent Effect” value is listed as -1.224%. Under `CCS(=O)(=O)c1ccc2oc([C@H]3CCN(Cc4ccccn4)C3)nc2c1` stands -4.332%. With `c1ccc2sc(N3CCN(c4ncnc5c4CCC5)CC3)nc2c1`, the “Percent Effect” value came out at -7.695%. With `N#Cc1ccc(CC(=O)N2CCCC(n3cccn3)C2)cc1` (stereo not drawn) the figure was 3.73%; with `COc1ccc(-c2nc(CCNc3nnc(C)c(C)c3C#N)co2)cc1`, 14.52%. With `O=C(C1CCOCC1)N1CC[C@@H]2[C@H]1CCC(=O)N2c1ccccc1` the figure was -23.21%; with `CCOC(=O)CNC(=O)N1CCN(c2ncccn2)CC1`, -13.49%. For the compound `CN1CCN([C@@H]2CCN(Cc3ccc4cc(F)ccc4n3)C[C@H]2O)CC1`, the “Percent Effect” value is recorded as -21.32%.

With `O=C(c1cnc[nH]1)N1CCC(Oc2cccnc2)CC1`, the “Percent Effect” value is listed as -5.216%. `Cc1cccnc1N1CCN(C(=O)CCc2cn3ccccc3n2)CC1`: the “Percent Effect” value was -2.508%.

On to `CC(NC(=O)NCCCc1n[nH]c(N)c1C#N)c1cccs1` (stereo not drawn), for which the “Percent Effect” value was found to be -7.784%. As for `COc1cc(N2CC[C@@H]3O[C@@H](c4ccncn4)C[C@H]3C2)ncn1`, the “Percent Effect” value was -28.63%. Under `Cn1cc(C(=O)CC2CCCN2C(=O)c2cccc3ncccc23)cn1` (stereo not drawn) stands 103.8%; under `Cc1cccc2c1nc1n2[C@@H](CNC(=O)C2CCOCC2)COC1`, -17.69%; under `CC(C)COC[C@H]1CC[C@H]2[C@H](CCN2C(=O)c2ccncc2F)O1.O=C(O)C(F)(F)F`, 108.1%. With `Cc1n[nH]c(=O)c2c(NC(=O)CN3CCOCC3C)oc(C)c12` (stereo not drawn) the figure was 12.8%; with `O=C(CC1CCC2(CC1)CCN(Cc1nccs1)CC2)N1CC=CC1`, 106.8%; with `O=C(NCc1cccs1)[C@]12COC[C@H]1CN(c1ncccn1)C2.O=C(O)C(F)(F)F`, -12.11%.

Regarding `COc1cc(C)c(CNC(C)c2nc(C)cs2)cc1OC` (stereo not drawn), the “Percent Effect” value is listed as -0.3291%.

Regarding `CCN(CC)S(=O)(=O)N1CCC(c2nccn2Cc2ccccn2)CC1`, the “Percent Effect” value worked out at 1.2%. With `CNc1c(NCc2ccco2)c(=O)c1=O` the figure was 113.6%; with `Cc1cncc(C(=O)N2CCO[C@H]3[C@H](Oc4ccccn4)CC[C@@H]32)c1.O=C(O)C(F)(F)F.O=C(O)C(F)(F)F`, -8.484%.
